# Data taken from PubChem BioAssay AID1159580 (chemical genetic matrix, 2015).
# Screen size: about 5,500 compounds; about 2,000 (36%) were called active. Another 18% or so got no clear call; they are omitted. Some of the results follow. Unmarked numbers belong to inactive results. Cut-off read from the data, not from the text of the source: active = normalized growth mostly below about 0.91 (no sharp cut-off); inconclusive = no clear call, values can overlap the other calls; inactive = mostly above about 0.92.
# Experiment: chemical genetic growth profiling, strain panel (AID 1159580);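 note: tested at 20 µM; growth read once vehicle control cultures reached saturation at 30 °C; 1 = growth at the plate median or of vehicle wells; lower values mean less growth of the strain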
# Settings: growth OD
# [1] = S. cerevisiae deletion strains, locus YAL013W, strain DEP1, active compounds read low
# [2] = S. cerevisiae deletion strains, locus YBR229C, strain ROT2, active compounds read low
# [3] = S. cerevisiae deletion strains, locus YDL101C, strain DUN1, active compounds read low
# [4] = S. cerevisiae deletion strains, locus YDL134C, strain PPH21, active compounds read low
# [5] = S. cerevisiae deletion strains, locus YDR150W, strain NUM1, active compounds read low
# [6] = S. cerevisiae deletion strains, locus YEL061C, strain CIN8, active compounds read low
# [7] = S. cerevisiae deletion strains, locus YGR078C, strain PAC10, active compounds read low
# [8] = S. cerevisiae deletion strains, locus YHR030C, strain SLT2, active compounds read low
# [9] = S. cerevisiae deletion strains, locus YHR087W, strain rtc3, active compounds read low
# [10] = S. cerevisiae deletion strains, locus YJL187C, strain SWE1, active compounds read low
# [11] = S. cerevisiae deletion strains, locus YJR043C, strain POL32, active compounds read low
# [12] = S. cerevisiae deletion strains, locus YJR075W, strain HOC1, active compounds read low
# [13] = S. cerevisiae deletion strains, locus YLR039C, strain RIC1, active compounds read low
# [14] = S. cerevisiae deletion strains, locus YLR058C, strain SHM2 (second series), active compounds read low
# [15] = S. cerevisiae deletion strains, locus YLR085C, strain ARP6, active compounds read low
# [16] = S. cerevisiae deletion strains, locus YLR262C, strain YPT6, active compounds read low
# [17] = S. cerevisiae deletion strains, locus YML094W, strain GIM5, active compounds read low
# [18] = S. cerevisiae deletion strains, locus YMR219W, strain ESC1, active compounds read low
# [19] = S. cerevisiae deletion strains, locus YNL153C, strain GIM3, active compounds read low
# [20] = S. cerevisiae deletion strains, locus YNL298W, strain CLA4 (second series), active compounds read low
# [21] = S. cerevisiae deletion strains, locus YNL322C, strain KRE1, active compounds read low
# [22] = S. cerevisiae deletion strains, locus YNR030W, strain Alg12, active compounds read low
# [23] = S. cerevisiae deletion strains, locus YPL055C, strain LGE1, active compounds read low
# [24] = S. cerevisiae deletion strains, locus YPL241C, strain CIN2, active compounds read low
# [25] = S. cerevisiae deletion strains, locus YPR135W, strain CTF4, active compounds read low
# [26] = S. cerevisiae strains, strain wild type, active compounds read low
# [27] = S. cerevisiae deletion strains, locus YMR263W, strain SAP30, active compounds read low
# [28] = S. cerevisiae deletion strains, locus YMR307W, strain GAS1, active compounds read low
structure (smiles),measurement,setting,value
S=c1nccc(-c2ccc(Cl)cc2)[nH]1,normalized growth,[1],0.881 (active)
same,normalized growth,[2],0.861 (active)
same,normalized growth,"S. cerevisiae deletion strains, locus YCL061C, strain MRC1, active compounds read low",0.84 (active)
same,normalized growth,[3],0.844 (active)
same,normalized growth,[4],0.882 (active)
same,normalized growth,[5],1.04
same,normalized growth,[6],0.904 (active)
same,normalized growth,[7],0.831 (active)
same,normalized growth,[8],0.722
same,normalized growth,[9],0.912
same,normalized growth,[10],0.969
same,normalized growth,[11],0.818 (active)
same,normalized growth,[12],0.949
same,normalized growth,"S. cerevisiae deletion strains, locus YKL190W, strain CNB1, active compounds read low",0.849 (active)
same,normalized growth,[13],1.01
same,normalized growth,[14],0.957
same,normalized growth,[15],0.413 (active)
same,normalized growth,[16],1.05
same,normalized growth,[17],0.879
same,normalized growth,[18],0.918 (active)
same,normalized growth,[19],0.895 (active)
same,normalized growth,[20],0.76 (active)
same,normalized growth,[21],0.988
same,normalized growth,[22],0.694 (active)
same,normalized growth,"S. cerevisiae deletion strains, locus YOL006C, strain TOP1, active compounds read low",0.36 (active)
same,normalized growth,[23],0.631 (active)
same,normalized growth,[24],0.748 (active)
same,normalized growth,[25],0.554 (active)
same,normalized growth,[26],0.882 (active)
COC(=O)CSc1ncnc2c(C)csc12,normalized growth,[1],0.989
same,normalized growth,[2],0.998
same,normalized growth,[3],0.959
same,normalized growth,[4],0.973
same,normalized growth,[5],0.948
same,normalized growth,[6],0.978
same,normalized growth,[7],0.988
same,normalized growth,[8],0.802
same,normalized growth,[9],0.998
same,normalized growth,[11],0.973
same,normalized growth,[12],0.974
same,normalized growth,[13],0.958
same,normalized growth,[14],0.995
same,normalized growth,[15],0.9
same,normalized growth,[16],0.985
same,normalized growth,[17],0.949
same,normalized growth,[18],1
same,normalized growth,[27],0.981
same,normalized growth,[28],0.903
same,normalized growth,[19],0.994
same,normalized growth,[20],0.945
same,normalized growth,[21],1
same,normalized growth,[22],0.981
same,normalized growth,[23],0.953
same,normalized growth,[24],0.986
same,normalized growth,[25],0.818
COC(=O)CSc1nc2ccc(Cl)cc2s1,normalized growth,[1],0.964
same,normalized growth,[2],0.932
same,normalized growth,[3],0.906
same,normalized growth,[5],1.02
same,normalized growth,[6],0.96
same,normalized growth,[7],0.958
same,normalized growth,[8],0.491 (active)
same,normalized growth,[9],0.942
same,normalized growth,[10],0.949
same,normalized growth,[11],0.977
same,normalized growth,[12],0.955
same,normalized growth,[13],0.842
same,normalized growth,[14],0.932 (active)
same,normalized growth,[15],0.744 (active)
same,normalized growth,[16],0.891
same,normalized growth,[17],0.901
same,normalized growth,[18],0.962
same,normalized growth,[27],1
same,normalized growth,[28],1.15
same,normalized growth,[19],0.962
same,normalized growth,[20],0.877
same,normalized growth,[21],0.959
same,normalized growth,[22],0.975
same,normalized growth,[23],0.92
same,normalized growth,[24],1.18 [resistant] (active)
same,normalized growth,[25],0.685
O=C1NN=C2C3CC4CC12CC1(C3)C(=O)NN=C41,normalized growth,[1],0.992
same,normalized growth,[2],0.999
same,normalized growth,[3],1
same,normalized growth,[4],1.01
same,normalized growth,[5],1
same,normalized growth,[6],0.997
same,normalized growth,[7],1.01
same,normalized growth,"S. cerevisiae deletion strains, locus YGR229C, strain SMI1, active compounds read low",1
same,normalized growth,[8],1.03
same,normalized growth,[9],0.974
same,normalized growth,[11],1.02
same,normalized growth,[12],1.02
same,normalized growth,[13],1.05
same,normalized growth,[14],1
same,normalized growth,[15],0.989
same,normalized growth,[16],1.03
same,normalized growth,[17],0.974
same,normalized growth,[18],1
same,normalized growth,[27],0.974
same,normalized growth,[19],1.02
same,normalized growth,[20],0.983
same,normalized growth,[21],1.02
same,normalized growth,[22],0.978
same,normalized growth,[23],0.981
same,normalized growth,[24],0.998
same,normalized growth,[25],1.01
same,normalized growth,[26],0.999
